# Results from PubChem BioAssay (NCATS).
# Inconclusive results are not listed. Values without a mark were called inactive. Active and inactive are the calls of the source. Calls come from the whole dose curve; as a rule, active = well fitted inhibition curve with a large enough effect; inconclusive = small, poorly fitted or top-dose-only effect; inactive = flat fitted curve, though single readings scatter.
# Columns and labels:
# Assay in all cases: Cytotoxic Profiling of Annotated Libraries Using Quantitative High-Throughput Screening (AID 1296008); note: nearly all actives have a fitted effect of over 60% in size
# Conditions in all cases: Five cell lines viability, CellTiter-Glo ATP luminescence, 48-72 h; max response: active compounds read low
# CRL-7250 = system: CRL-7250
# In short: (§1)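 Cytotoxicity was measured as CellTiter-Glo ATP luminescence, read after 10 min at room temperature. Compound treatment of the cells lasted 48 or 72 hr at 37 degrees Celsius in a qHTS format.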
# HEK293 = system: HEK293
# In short: as §1
# KB-3-1 = system: KB-3-1
# In short: as §1
# % is set by controls: 0 for no effect and ±100 for the full control effect; potency is the fitted concentration of half-maximal effect.
compound,measurement,setting,value
CC(=O)C1=C(C)N(c2cccc(C(F)(F)F)c2)C(=O)N[C@H]1c1ccc(C#N)nc1,max response,CRL-7250,2.3%
same,max response,HEK293,-4.03%
same,max response,KB-3-1,1.77%
Cc1cc(=O)oc2c(C=O)c(O)ccc12,max response,CRL-7250,0.427%
same,outcome,HEK293,inactive
same,outcome,KB-3-1,inactive
CN1CCN(Cc2ccc(-c3cnc4[nH]cc(-c5ccc6[nH]ccc6c5)c4c3)cc2)CC1,Potency,CRL-7250,10.3 µM (active)
same,Potency,HEK293,6.51 µM (active)
same,Potency,KB-3-1,9.2 µM (active)
C[C@@H]1O[C@@H](O[C@H]2[C@H](O[C@H]3CC[C@@]4(C)C(CC[C@]5(C)C4CC=C4[C@@H]6CC(C)(C)CC[C@]6(C(=O)O[C@@H]6OC[C@H](O)[C@H](O)[C@H]6O[C@@H]6O[C@@H](C)[C@H](O[C@@H]7O[C@H](CO)[C@@H](O)[C@H](O)[C@H]7O)[C@H](O)[C@H]6O)[C@H](O)C[C@]45C)C3(C)C)O[C@H](CO)[C@@H](O[C@@H]3OC[C@@H](O)[C@H](O)[C@H]3O)[C@@H]2O)[C@H](O)[C@H](O)[C@H]1O (some centres not stated),outcome,CRL-7250,inactive
same,max response,HEK293,4.66%
same,outcome,KB-3-1,inactive
CC(NC(=O)C(O)C(C)C)C(=O)NC1C(=O)N(C)CCc2ccccc21 (configuration not stated),max response,CRL-7250,-0.526%
same,outcome,HEK293,inactive
same,outcome,KB-3-1,inactive
O=S(=O)(NCC1CC1)c1ccc(Nc2nccc(N3CCCc4cc(O)ccc43)n2)cc1,Potency,CRL-7250,1.16 µM (active)
same,Potency,HEK293,1.64 µM (active)
same,Potency,KB-3-1,14.6 µM (active)
CC(=O)NC1=NN(C(C)=O)C(C)(c2ccccc2)S1 (configuration not stated),max response,CRL-7250,-15.8%
same,Potency,HEK293,4.11 µM (active)
same,Potency,KB-3-1,5.17 µM (active)
CC(=O)O[C@H]1C[C@@]2(C)[C@@H](CC[C@H]3[C@@]4(C)C=CC(=O)[C@@H](C)[C@@H]4[C@H](O)C(=O)[C@@]32C)/C1=C(/CCC=C(C)C)C(=O)O,max response,CRL-7250,-28.1%
same,max response,HEK293,-6.72%
same,max response,KB-3-1,4.45%
C=C1C(=O)O[C@H](CCC)[C@H]1C(=O)O,max response,CRL-7250,3.05%
same,max response,HEK293,-3.38%
same,max response,KB-3-1,2.02%
O=C(O)c1ccccc1NC(=O)N1CCC(c2ccccc2C(F)(F)F)CC1,outcome,CRL-7250,inactive
same,outcome,HEK293,inactive
same,max response,KB-3-1,-2.67%
CS(=O)(=O)c1ccc([C@H](CC2CCCC2)C(=O)Nc2nccs2)cc1,max response,CRL-7250,1.1%
same,max response,HEK293,-58%
same,outcome,KB-3-1,inactive
CO[C@H]1/C=C/[C@@](C)(O)/C=C/C(=O)O[C@H](C)[C@@H](C)CC/C=C/1C,max response,CRL-7250,-17.6%
same,max response,HEK293,-82.6%
same,max response,KB-3-1,-8.74%
CC1C(=O)CC2C3CCC(C(=O)O)C12CC3(C)CO (configuration not stated),max response,CRL-7250,-22.2%
same,max response,HEK293,0.671%
same,max response,KB-3-1,0.285%
COc1c2ccoc2cc2oc(CO[C@@H]3O[C@H](CO)[C@@H](O)[C@H](O)[C@H]3O)cc(=O)c12,max response,CRL-7250,-0.0339%
same,max response,HEK293,1.44%
same,max response,KB-3-1,-1.43%
CC1=C(C(=O)O)/C(=C\CO[C@@H]2O[C@H](CO)[C@@H](O)[C@H](O)[C@H]2O)C(OC(=O)/C=C\c2ccc(O)cc2)C1 (some centres not stated),max response,CRL-7250,3.65%
same,outcome,HEK293,inactive
same,outcome,KB-3-1,inactive
Cc1cnc(Nc2ccc(F)cc2Cl)nc1-c1c[nH]c(C(=O)NC(CO)c2cccc(Cl)c2)c1 (configuration not stated),max response,CRL-7250,-0.447%
same,Potency,HEK293,5.8 µM (active)
same,max response,KB-3-1,-9.44%
CC1(C)CCC[C@]2(C)[C@H]3CC(=O)O[C@]3(C)CC[C@@H]12,max response,CRL-7250,-21.8%
same,max response,HEK293,-37.4%
same,max response,KB-3-1,-11%
C[C@@H]1C(=O)O[C@H]2[C@@H](O)C34[C@H]5C[C@@H](C(C)(C)C)C36[C@@H](OC(=O)[C@@H]6O)O[C@@]4(C(=O)O5)[C@@]12O (some centres not stated),max response,CRL-7250,-0.587%
same,max response,HEK293,-1.43%
same,max response,KB-3-1,-6.44%
CN(C)CC1CCOC1(c1ccccc1)c1ccccc1 (configuration not stated),max response,CRL-7250,-5.19%
same,max response,HEK293,-21.7%
same,max response,KB-3-1,5.01%
CC1CC(O)C2(OC1=O)OC1C(O)C3C4CCC5CC(OC6OC(CO)C(O)C(O)C6OC6OC(C)C(O)C(O)C6O)CCC5(C)C4CCC3(C)C1C2C (configuration not stated),max response,CRL-7250,-9.09%
same,outcome,HEK293,inactive
same,outcome,KB-3-1,inactive
C=C(C(=O)OC)C1C(O)CC2(C)C(=O)CCC(O)(CO)C2C1O (configuration not stated),outcome,CRL-7250,inactive
same,max response,HEK293,-2.27%
same,max response,KB-3-1,-0.746%
COc1cc(Nc2nc3c(s2)CCCC3c2ccc(F)cc2)ccc1-n1cnc(C)c1 (configuration not stated),Potency,CRL-7250,14.6 µM (active)
same,Potency,HEK293,11.6 µM (active)
same,Potency,KB-3-1,18.4 µM (active)
COC(=O)C[C@H]1C(C)(C)[C@H](OC(=O)C(C)C)[C@@]2(O)C(=O)[C@]1(C)C1CC[C@]3(C)C(CC(=O)O[C@H]3c3ccoc3)[C@]13O[C@@H]32 (some centres not stated),outcome,CRL-7250,inactive
same,max response,HEK293,-5.5%
same,max response,KB-3-1,8.04%
Cc1ccc(NC(=O)c2ccc(CN3CC[C@H](N(C)C)C3)c(C(F)(F)F)c2)cc1Nc1nccc(-c2cncnc2)n1,max response,CRL-7250,-22.1%
same,Potency,HEK293,5.63 µM (active)
same,max response,KB-3-1,-1.65%
